GAA inhib: alpha-glucosidase (human) inhibition | P10253 | Potency, µM (doses to about 76.9 µM), for inactives: top-dose activity change, negative = inhibition, actives largely listed as inhibitors | purified human GAA, 4-MU-alpha-glucoside fluorescence | AID 1466 | 0.005% of 200,000 active;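 note: plate controls were uninhibited enzyme wells for no effect and no-enzyme background for full effect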
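Endpoint fluorogenic read: 20 min room-temperature reaction of 4 nM human alpha-glucosidase with 400 uM 4-methylumbelliferyl-alpha-D-pyranoside, pH 5.0, quenched with 1M NaOH/1M glycine pH 10. AC50 from Hill modeling.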
LMNA splice mod: changes lamin A minigene splicing in HeLa cells. AID 1487. 0.01% of 200,000 active. Potency, µM (titrated, usually from 46.1 µM), inactives show at the top dose ratio change, negative = inhibition, usual class: inhibitors. HeLa LMNA splicing GFP/RFP minigene ratio, 48 h; active = well fitted inhibition curve with a large enough effect in the signal ratio, with a control signal flat, not every such curve was filed as active; inconclusive = small, poorly fitted or top-dose-only effect, or effect the other way, or a change in a side signal; the % refers to the signal ratio
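Read-out is the ratio of GFP to DsRed2 object intensity, acquired by 488 nm laser-scanning cytometry on HeLa lamin A-EGFP minigene reporter cells. Compound incubation 48 hrs at 37 °C in Opti-MEM with 2% FBS; DMSO 0.5% final.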
N370S GC: inhibits or activates N370S mutant glucocerebrosidase; P04062; N370S GC spleen homogenate, 4MU-glucoside fluorescence; Potency, µM (titrated, usually from 59.4 µM), without a hit: at the top dose activity change, negative = inhibition, actives largely listed as inhibitors; 0.092% of 330,000 active; AID 2101;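 note: 0% = full enzyme activity and -100% = no enzyme basal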
aGlu spleen mod: lysosomal alpha-glucosidase (human) modulation. P10253. human spleen homogenate, 4-MU-alpha-glucoside fluorescence. Potency, µM (titrated, usually from 79.9 µM), for inactives: top-dose activity change, negative = inhibition, usual class: inhibitors. 0.006% of 240,000 active. AID 2112;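 note: 0% = enzyme with vehicle and -100% = no enzyme basal signal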
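Human spleen homogenate (1 ug) with 4-methylumbelliferyl-alpha-D-glucopyranoside (1 mM final) in 50 mM citrate/phosphate pH 5.0, 0.01% Tween-20; 40 min at 37 C. Stopped at pH 10; 4-MU fluorescence Ex 365/Em 440 nm; AC50 by Hill fit.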
GAA glycogen mod: inhibitors or activators of human alpha-glucosidase glycogen cleavage. P10253. recombinant GAA, glycogen substrate, Amplex Red glucose oxidase fluorescence. Potency, µM (highest dose often 76.4 µM), for inactives: at the highest dose activity change, negative = inhibition, most hits filed as inhibitors. 0.38% of 300,000 active. AID 2100;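 note: 0% = full enzyme reaction and -100% = no-enzyme basal signal; the screen sought inhibitors and activators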
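qHTS, 1536-well; enzyme 4 nM final; cpd up to 77 uM; substrate bovine liver glycogen 30 ug; 50 mM citrate/phosphate pH 5.0, 0.01% Tween-20; 37 C, 40 min; Amplex Red detection 45 min RT; Hill fit → AC50.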
KinaseGlo FLuc: blocks Kinase-Glo luciferase, a counter-screen artifact; Kinase-Glo luciferase, ATP luminescence, 8 min; Q27757; Potency, µM (series often up to 38.3 µM), inactives show top-dose activity change, negative = inhibition, actives largely listed as inhibitors; 0.28% of 200,000 active; note: nearly all actives have a fitted effect of over 60% in size
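Luminescence was the read-out, taken after 8-minute incubation at ambient temperature. Luciferase turned over luciferin with 10 uM ATP in imidazole pH 7.2 buffer containing KCl, MgCl2, Tween 20 and BSA.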
Starred values were filed as active, the others as inactive; u = inconclusive; x = not tested or not shown; [ ] = another dose, or the depositor's remark. The list is not random: actives were taken first. Their share in the collection is about 0.52%. Unless noted, calls come from the whole dose curve; as a rule, active = well fitted curve in the direction sought with a large enough effect; inconclusive = small, poorly fitted or top-dose-only effect, or another doubt; inactive = no such curve, though single readings can be large; an effect the other way counts as inactive or inconclusive. Unless noted, % is set by controls: 0 for no effect and ±100 for the full control effect; potency is the fitted concentration of half-maximal effect.

SMILES	GAA inhib	LMNA splice mod	N370S GC	aGlu spleen mod	GAA glycogen mod	KinaseGlo FLuc
CCOc1ccc(Nc2oc(-c3ccco3)nc2C#N)cc1	-3%	u	-2%	-7%	35µM*	-1%
CNc1ncnc2ccc(-c3cccc(OC)c3)cc12	x	u	8.9µM*	-3%	x	x
CCOc1cc2c3c(c1)C1(Nc4ccccc4S1)C(=O)N3C(C)(C)CC2C (stereo unspecified)	-7%	-26%	15%	-1%	35µM*	-1%
COc1ccc(Nc2nc(-c3ccccc3)nc3ccccc23)cc1S(=O)(=O)N1CCOCC1	x	x	14µM*	-1%	-11%	x
O=C(C1=C[C@@H](c2ccc(Br)cc2)C[C@@H](OCc2ccc(CO)cc2)O1)N1CCN(Cc2ccccc2)CC1	x	x	14µM*	4%	4%	x
CCOC(=O)c1cc(-c2ccc(C)cc2)n(CC(=O)NC2CCCCCC2)c1C	x	x	x	x	1%[76.3 µM]	x
CCN(CC)c1ccc(NC(=O)CSc2nnc(C)c(=O)[nH]2)cc1	x	x	x	x	25µM*	x
Fc1ccccc1-c1ccc(/C=N/Nc2nc3ccccc3[nH]2)o1	8%	u	3%	-10%	3%	u
Cc1ccn2c(Nc3ccc4c(c3)OCO4)c(-c3ccco3)nc2c1	x	x	x	x	5µM*	x
CCCc1cc(N2CCN(c3ccccc3F)CC2)n2cnnc2n1	x	x	x	x	-11%[76.3 µM]	x
O=C(CSc1nc(-c2ccc(F)cc2)cc(C(F)(F)F)n1)NCc1ccccc1	x	x	x	x	-16%[76.3 µM]	x
Cc1ccc(CNc2nc(-c3cccs3)nc3ccccc23)cc1	-10%	u	14µM*	-7%	-12%	5%
CCNc1ncc2nc(-c3cc(F)cc(F)c3)c(=O)n(Cc3ccc(F)cc3)c2n1	x	-7%	9%	-5%	x	x
C(=N\Nc1nc2ccccc2[nH]1)/c1ccccn1	4%	x	-11%	-1%	u	13µM*
O=C1[C@@H]2CSC(c3ccc(F)cc3)N2C(=O)N1c1ccc(Cl)cc1 (stereo partly specified)	x	x	x	x	8%[76.3 µM]	x
COc1cc(/C=N/Nc2ccc(C(=O)O)cc2)cc(OC)c1OC	x	x	3%	2%	u	x
O=C(NC(=S)N1CCN(c2ccc(O)cc2)CC1)c1cccs1	x	x	-6%	-2%	10µM*	x
CCOC(=O)c1c(/N=C/c2ccc(O)cc2O)sc2c1CCC2	2%	-16%	-15%	-12%	35µM*	-2%
Oc1ccc(/C=C/c2ccc3ccccc3n2)cc1	4%	13µM*	-13%	-2%	-7%	u
CCOc1ccc(N(CC(=O)Nc2ccc(F)cc2F)S(=O)(=O)c2c(C)[nH]c(=O)[nH]c2=O)cc1	x	x	x	x	13%[76.3 µM]	x
Cc1c(NC(=S)N/N=C/c2ccc(O)cc2)c(=O)n(-c2ccccc2)n1C	u	6%	9%	-18%	7µM*	-3%
Cc1cc(NC(=O)c2c(F)cccc2Cl)no1	-4%	x	12%	-6%	4%	4%
CC(=O)OC[C@H]1O[C@@H](O/N=C2/[C@H]3O[C@@H]3[C@@H](O)[C@H]3[C@H]2CCn2c(=O)n(-c4ccccc4)c(=O)n23)[C@H](OC(C)=O)[C@@H](OC(C)=O)[C@@H]1OC(C)=O	x	x	1%[12.8 µM]	8%[17.4 µM]	x	x
Cc1cc(C)c(S(=O)(=O)Nc2ccc(O)cc2)cc1C	-1%	12%	6%	0%	14µM*	-7%
CC(C)c1ccc(NC(=O)C2CCCN2S(=O)(=O)c2ccc3nc(-c4ccccc4)[nH]c3c2)cc1 (stereo unspecified)	x	x	x	x	8%[76.3 µM]	x

From PubChem
